# In PubChem BioAssay (NCATS):
# “And” between values parts separate entries of the source, which are not always exact repeats. Identical values can stand only once. Inconclusive results are not listed. Values without a mark were called inactive. The source made the active and inactive calls. The call rests on the fitted dose curve; in most records, active means well fitted curve in the direction sought with a large enough effect; inconclusive means small, poorly fitted or top-dose-only effect, or another doubt; inactive means no such curve, though single readings can be large; an effect the other way counts as inactive or inconclusive.
# Columns and labels:
# [1] = biological target: Cellular tumor antigen p53 (Homo sapiens) (UniProt P04637); assay: Primary qHTS for small molecule compounds that upregulate eGFP-tagged delta133p53alpha (in N-terminal) cells. (AID 2060322); details: NCI-H358 eGFP-delta133p53alpha fluorescence, 24 h; activation: hits give high values; further: nearly all actives have a fitted effect of over 75% in size;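 on activation: series mostly up to about 56 µM; 0% = DMSO vehicle and 100% = reference activator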
# Outline: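 NCI-H358 cells pre-induced 24 h with 10 ng/ml doxycycline to express N-terminal eGFP-delta133p53alpha, then dosed 24 h at 37C without doxycycline; fixed, Hoechst-stained, GFP intensity by laser scanning cytometry, normalized to DMSO (0%) and 57.5 uM 5-azacytidine (100%).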
# [2] = BET inhibitor-based combinations targeting novel dependencies in MECOM-rearranged (r) AML: OCI-AML3 cell line (AID 2202232); details: Potency: OCI-AML3 viability; further: nearly all actives have a fitted effect of over 35% in size
# Outline: (§1)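 Readout: CellTiter-Glo luminescence. Exposure: 48 h, 11 concentrations, 500 cells/well. Metric: AUC and within-line Z-AUC after DMSO/empty-well normalization.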
# [3] = BET inhibitor-based combinations targeting novel dependencies in MECOM-rearranged (r) AML: MV-4-11 cell line (AID 2202233); further: nearly all actives have a fitted effect of over 45% in size
# Outline: (§2)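 Seeding density was 500 cells/well, and drug exposure lasted 48 hr under standard culture conditions. Read-out used CellTiter-Glo reagent with a 15 min room-temperature incubation before luminescence measurement; AUC and Z-AUC summarize the normalized responses.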
# [4] = BET inhibitor-based combinations targeting novel dependencies in MECOM-rearranged (r) AML: HNT-34 cell line (AID 2202234); further: nearly all actives have a fitted effect of over 35% in size
# Outline: as §2
# [5] = BET inhibitor-based combinations targeting novel dependencies in MECOM-rearranged (r) AML: UCSD-AML1 cell line (AID 2202235); further: nearly all actives have a fitted effect of over 40% in size
# Outline: as §2
# [6] = BET inhibitor-based combinations targeting novel dependencies in MECOM-rearranged (r) AML: AML-191 cell line (AID 2202236; further: nearly all actives have a fitted effect of over 35% in size)
# Outline: as §1
# [7] = BET inhibitor-based combinations targeting novel dependencies in MECOM-rearranged (r) AML: AML-194 cell line (AID 2202237; further: nearly all actives have a fitted effect of over 40% in size)
# Outline: as §1
# Potency means the concentration at half of the fitted maximal effect.
# Sequence of Cellular tumor antigen p53 (Homo sapiens) (P04637 whole entry, looked up): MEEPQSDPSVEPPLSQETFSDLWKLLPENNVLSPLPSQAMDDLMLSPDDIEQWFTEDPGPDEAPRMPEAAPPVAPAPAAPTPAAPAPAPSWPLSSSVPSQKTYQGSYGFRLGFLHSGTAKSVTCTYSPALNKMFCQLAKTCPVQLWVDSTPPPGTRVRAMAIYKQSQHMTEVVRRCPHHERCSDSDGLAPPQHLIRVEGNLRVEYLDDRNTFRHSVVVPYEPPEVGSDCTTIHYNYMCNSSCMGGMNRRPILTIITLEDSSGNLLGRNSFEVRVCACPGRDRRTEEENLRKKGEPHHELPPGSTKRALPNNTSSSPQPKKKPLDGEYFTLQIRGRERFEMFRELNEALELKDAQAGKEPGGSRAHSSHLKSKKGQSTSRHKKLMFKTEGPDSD
SMILES,activation [1],Potency [2],Potency [3],Potency [4],Potency [5],Potency [6],Potency [7],Potency [1]
Cc1ccc(S(=O)(=O)Nc2nc3ccccc3nc2Nc2ccc3nsnc3c2)cc1,6.55%,inactive,inactive,inactive,inactive,inactive,inactive,
CCOC(=O)[C@H](CCc1ccccc1)N[C@H]1CS[C@H](c2cccs2)CN(CC(=O)O)C1=O,-24.3% and -1.2%,20.9 µM (active),20.9 µM (active),,inactive,,,
CC1=CC(=O)c2ccccc2C1=O,1.69% and -31.8%,18.6 µM (active),7.42 µM (active),23.5 µM (active),,,18.6 µM (active),
Oc1cc2c(cc1O)C1c3ccc(O)c(O)c3OCC1(O)C2 (centres undefined),-7.38%,23.5 µM (active),23.5 µM (active),,20.9 µM (active),,,
NS(=O)(=O)c1cccc2c1C(=O)c1cccc(O)c1C2=O,-16%,1.66 µM (active),0.332 µM (active),1.86 µM (active),2.09 µM (active),2.35 µM (active),2.63 µM (active),
CCCCCNC(=O)N1CCC(CN(Cc2ccc(Cl)cc2)Cc2ccc([N+](=O)[O-])s2)C1 (centres undefined),-3.18%,18.6 µM (active),20.9 µM (active),,inactive,,inactive,
CC(=O)Oc1ccccc1C(=O)Nc1ncc([N+](=O)[O-])s1,-2.09% and 33.3%,18.6 µM (active),,,,20.9 µM (active),,
COc1cc(F)c(C(C)C)cc1-c1ccc(C(F)(F)F)cc1CN1C(=O)O[C@H](c2cc(C(F)(F)F)cc(C(F)(F)F)c2)[C@@H]1C,-9.08%,inactive,,inactive,inactive,inactive,inactive,
Nc1ncnc2c1ncn2[C@@H]1O[C@H](CO)[C@@H](O)[C@@H]1O,23.2%,inactive,inactive,,,inactive,inactive,
O=C(O)CCNC(=O)c1ccc(N=Nc2ccc(O)c(C(=O)O)c2)cc1,-19.8% and -1.86%,,inactive,inactive,inactive,inactive,inactive,
CCn1c(-c2nonc2N)nc2cnc(Oc3cccc(NC(=O)c4ccc(OCCN5CCOCC5)cc4)c3)cc21,-20.5%,,0.332 µM (active),,,,,
OC[C@H](Cc1ccccc1)Nc1nc(Oc2ccc3c(c2)CCC3)nc2c1ncn2Cc1ccc(-c2ccccc2)cc1,-44.8%,8.33 µM (active),,7.42 µM (active),4.68 µM (active),,,
Cc1ncc([N+](=O)[O-])n1CC(C)O (centres undefined),12.6% and -16.1%,inactive,,inactive,,inactive,inactive,
CCOC(=O)N1c2ccc(C(F)(F)F)cc2[C@@H](N(Cc2cc(C(F)(F)F)cc(C(F)(F)F)c2)C(=O)OC)C[C@H]1CC,-8.39%,4.68 µM (active),,inactive,inactive,inactive,inactive,
O=c1c(-n2ccnn2)c[nH]n1-c1cc(N2CCOCC2)ncn1,44.9%,,20.9 µM (active),,,,,
O=C(O)Cc1cccc(OCCCN(Cc2cccc(C(F)(F)F)c2Cl)CC(c2ccccc2)c2ccccc2)c1,4.75%,,20.9 µM (active),,,,,
COc1ccc(-c2oc3c(CC=C(C)C)c(O)cc(O)c3c(=O)c2O)cc1,-9.57%,inactive,,inactive,inactive,inactive,,
CC(C)Cn1cnc2c(N)nc3ccccc3c21,-10% and 13.9%,inactive,,inactive,inactive,inactive,inactive,
O=C(Nc1ccccc1Br)N[C@@H]1CCN(c2ccc(C(F)(F)F)cn2)C1,10.1%,,inactive,inactive,inactive,,inactive,
COc1cc2ncnc(Nc3cc(Br)c(O)c(Br)c3)c2cc1OC,26.5%,,7.42 µM (active),18.6 µM (active),26.3 µM (active),,,
CCN(CC)CCCCNc1nc2cc(Cl)c(Cl)cc2nc1-c1ccc(-c2cccs2)s1,,20.9 µM (active),,,,26.3 µM (active),,6.85 µM (active)
COc1ccc(Nc2cc(-c3cnc(N)nc3)nc(N3CCOCC3)n2)cn1,24.5%,,5.25 µM (active),,,,,
COc1cc(C[C@@H](CO)[C@H](CO)Cc2ccc(O)c(OC)c2)ccc1O,-3.34%,,inactive,inactive,inactive,inactive,inactive,
CCc1nc(N)nc(N)c1-c1ccc(Cl)cc1,-15.9% and -12.3%,,14.8 µM (active),inactive,inactive,,,
CCCCCCCCCCCCCCCC(=O)O[C@H]1[C@@H](O)[C@@H](O)[C@@H]([C@H](NC(=O)[C@@H]2C[C@@H](CCC)CN2C)[C@H](C)Cl)O[C@@H]1SC,17.9%,,16.6 µM (active),,,,,
NC(=O)N1CCC(CC(=O)N2CCC([C@H]3c4ncc(Br)cc4CCc4cc(Cl)cc(Br)c43)CC2)CC1,7.44%,1.18 µM (active),,11.8 µM (active),3.72 µM (active),,,
Cn1c(Nc2ccc(C(F)(F)F)cc2)nc2cc(Oc3ccnc(-c4ncc(C(F)(F)F)[nH]4)c3)ccc21,0.151%,2.95 µM (active),,0.332 µM (active),0.833 µM (active),0.833 µM (active),,
